For six compounds, Potency, activity change, negative = cytotoxicity and max response results are on record in PubChem BioAssay (NCATS).

Experiment [1] is described as follows: Cell Viability - Hek293 (AID 427;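 active = compounds whose dose-response curve shows a full or clear partial loss of cell viability, called from curve shape rather than a numeric limit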;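 also: potency is read from the fitted curve at half-maximal effect; cells exposed to compound for 40 hours at 37 °C before reading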). The following applies: qHTS. The method in brief: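 HEK293 cells in complete medium were exposed to compound for 40 hr at 37 °C, then cellular ATP was read by CellTiter-Glo luminescence. Data were normalized to DMSO (basal) and 100 uM tamoxifen (100% inhibition), and AC50 came from Hill fits.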
(In general: In qHTS, concentration-response curves come from the screen itself.)

Experiment [2] in a line: Cell Viability - N2a (AID 540).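 Also: plate controls were DMSO alone for no effect and tamoxifen control for full effect; nearly all actives have a fitted effect of over 45% in size.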 The following applies: N2a mouse neuroblastoma cell viability; activity change, negative = cytotoxicity: at 92.2 µM (top of the series). The method in brief: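 Cytotoxicity was scored as loss of cellular ATP in N2a cells, a mouse neuroblastoma line. Compounds are applied in a qHTS concentration series for 40 hr at 37 °C.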
Experiment [3] can be described thus: Cell Viability - H-4-II-E (AID 543). Also: % is scaled to controls: 0 for no effect and ±100 for the full control effect; nearly all actives have a fitted effect of over 35% in size. The following applies: H-4-II-E rat hepatoma viability; series mostly up to 92.2 µM. The method in brief: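 Cells seeded at 1500 per well and rested 5 hr; compounds added; 40 hr incubation at 37 °C; CellTiter-Glo added, 20 min at room temperature; luminescence read. Hill-equation fits gave AC50.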
Experiment [4] in a line: Cell Viability - SH-SY5Y (AID 544).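 Also: 0% = DMSO alone and -100% = 100 µM tamoxifen; nearly all actives have a fitted effect of over 55% in size.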 The following applies: SH-SY5Y neuroblastoma cell viability; viability change, negative = cytotoxic: at 92.2 µM (top of the series). The method in brief:
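Cells were plated at 1500 per well and allowed 5 hr at 37 °C. Compounds were added across a concentration range and incubated 40 hr at 37 °C. CellTiter-Glo was added for 20 min at room temperature before luminescence reading.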

Experiment [5] is described as follows: Cell Viability - Renal Proximal Tubule (AID 545).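 Also: 0% = DMSO only and -100% = 100 µM tamoxifen; nearly all actives have a fitted effect of over 40% in size.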 The following applies: renal proximal tubule cells viability, primary cells of rat origin; activity change, negative = cytotoxicity: at 91.7 µM (top of the series). The method in brief:
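Luminescent ATP signal (CellTiter-Glo) served as the viability read-out after 40 hr compound exposure of freshly isolated rat proximal tubule cells at 37 °C. Concentration-dependent ATP loss was fitted with the Hill equation to give AC50.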

Experiment [6] can be described thus: MultiTox-Fluor Cytotoxicity Assay - LYMP1-002 - Dead Cells (AID 960).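 Also: cells exposed to compound for 16 h at 37 °C; 0% = DMSO and 100% = tetraoctylammonium bromide; nearly all actives have a fitted effect of over 60% in size.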 The following applies: LYMP1-002 lymphoblastoid cells, dead-cell protease fluorescence; series mostly up to 46.1 µM. The method in brief: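 Cells were plated, rested 5 hr, then treated with compound dilution series for 16 hr at 37 C. After adding substrate reagent and 60 min at room temperature, dead-cell protease fluorescence gave concentration-response curves fitted by the Hill equation.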

Experiment [7] can be described thus: Cell Viability - LYMP2-004 (AID 966).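 Also: plate controls were DMSO only for no effect and tetraoctylammonium bromide control for full effect; nearly all actives have a fitted effect of over 65% in size.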 The settings on record: LYMP2-004 lymphoblastoid cell viability, qHTS; series mostly up to 92.2 µM. The method in brief:
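qHTS cytotoxicity: human lymphoblastoid line, 24 hr compound treatment, 37 C, complete medium. Viability read as cellular ATP via luciferase luminescence; tetraoctylammonium bromide served as positive control.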

The nature of experiment [8]: Cell Viability - LYMP2-005 (AID 967).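 Also: cells exposed to compound for 24 h at 37 °C; plate controls were DMSO only for no effect and 92 µM tetraoctylammonium bromide control for full effect.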 The settings on record: LYMP2-005 lymphoblastoid cell viability; series mostly up to 92.2 µM. The method in brief:
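Acute cytotoxicity is scored as a concentration-dependent drop in intracellular ATP in human lymphoblastoid LYMP2-005 cells after 24 h compound treatment. ATP is quantified by luciferase luminescence, and AC50 is derived by Hill-equation modelling.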

Experiment [9] is described as follows: Cell Viability - LYMP2-009 (AID 968).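 Also: cells exposed to compound for 24 h at 37 °C; 0% = DMSO alone and the full-kill end = tetraoctylammonium bromide at 92 µM; nearly all actives have a fitted effect of over 55% in size.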 The following applies: LYMP2-009 lymphoblastoid cell viability; series mostly up to 92.2 µM.
A short description of experiment [10]: Cell Viability - LYMP2-015 (AID 971).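 Also: 0% = DMSO only and full effect = 92 µM tetraoctylammonium bromide; nearly all actives have a fitted effect of over 55% in size.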 The following applies: LYMP2-015 lymphoblastoid cell viability; series mostly up to 92.2 µM. The method in brief: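 Cells are seeded at 2500 per well and incubated 5 hr at 37 C. Compounds are added across a concentration series for 24 hr at 37 C. CellTiter-Glo is added, and luminescence is read after 30 min at room temperature.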

The nature of experiment [11]: Cell Viability - LYMP2-017 (AID 972).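 Also: cells exposed to compound for 24 hours at 37 °C; % is scaled to controls: 0 for no effect and ±100 for the full control effect; nearly all actives have a fitted effect of over 55% in size.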 The following applies: LYMP2-017 lymphoblastoid cell viability; series mostly up to 92.2 µM. The method in brief:
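Cytotoxicity is scored as a concentration-dependent drop in cellular ATP in a human lymphoblastoid line after 24 hr treatment at 37 C. Values are AC50s from Hill-equation modelling.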

A short description of experiment [12]: Cell Viability - LYMP2-006 (AID 978).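 Also: cells exposed to compound for 24 hours; % is scaled to controls: 0 for no effect and ±100 for the full control effect; nearly all actives have a fitted effect of over 60% in size.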 The following applies: LYMP2-006 lymphoblastoid cell viability, qHTS; series mostly up to 92.2 µM. The method in brief:
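Cells are seeded at 2500 per well and rested 5 hr at 37 C. Compounds are added across a concentration series for 24 hr at 37 C, after which ATP is quantified by luciferase luminescence.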

Experiment [13] in a line: Cell Viability - LYMP2-010 (AID 981). The following applies: LYMP2-010 lymphoblastoid cell viability, qHTS; series mostly up to 92.2 µM. Summed up:
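Steps: seed 2500 LYMP2-010 cells per well; incubate 5 hr at 37 C; add compound; incubate 24 hr at 37 C; add CellTiter-Glo, wait 30 min at room temperature; read luminescence. Concentration-response fitted to Hill equation for AC50.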

The nature of experiment [14]: qHTS assay for small molecule agonists of retinoid X receptor alpha signaling (AID 588544; calls by dose curve). The following applies: HEK293T RXRa-UAS-bla, beta-lactamase reporter, 18 h; 530 nm emission.
For experiment [15], the target named is Retinoic acid receptor RXR-alpha (Homo sapiens) (UniProt P19793). The experiment is described as above. The settings on record: HEK293T RXRa-UAS-bla, beta-lactamase reporter, 18 h; series mostly up to 76.7 µM.
Experiment [16] has as its target Thyroid hormone receptor beta (Homo sapiens) (UniProt P10828). The experiment can be described thus: qHTS assay for small molecule agonists of thyroid hormone receptor beta signaling (AID 588545; calls by dose curve;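 also: 0% = DMSO only and 100% = 10 nM T3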). The settings on record: TR-UAS-bla GripTite HEK 293, beta-lactamase ratio, agonist mode, 18 h; series mostly up to 76.7 µM. The method in brief: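 Beta-lactamase reporter activity under TR response element control is measured in HEK 293 cells after 18 hrs compound exposure. Signal is ratiometric CCF4 fluorescence, 460/530 nm.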

A short description of experiment [17]: qHTS assay for small molecule disruptors of the mitochondrial membrane potential - 1 hr assay (AID 651754; calls by dose curve; also: % is scaled to controls: 0 for no effect and ±100 for the full control effect; nearly all actives have a fitted effect of over 35% in size). The settings on record: series mostly up to 92.2 µM. The method in brief: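 Loss of mitochondrial potential shifts the cationic dye from red mitochondrial aggregates to green cytoplasmic monomers. Cells (HepG2) are treated with compound for 1 hr before a 30 min dye incubation at 37C.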

Experiment [18] in a line: qHTS assay for small molecule disruptors of the mitochondrial membrane potential - 5 hr assay (AID 651755; calls by dose curve; also: % is scaled to controls: 0 for no effect and ±100 for the full control effect; nearly all actives have a fitted effect of over 40% in size). The settings on record: JC-1-type ratio dye; series mostly up to 92.2 µM. Summed up:
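Seed HepG2 overnight, add compound, incubate 5 hr at 37C and 5% CO2, stain 30 min with Mito-MPS, then measure monomer (490/535 nm) and aggregate (540/590 nm) fluorescence.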

Experiment [19] in a line: qHTS assay for small molecule agonists of the antioxidant response element (ARE) signaling pathway measured by Nrf2-dependant transcriptional activity (AID 720636; active = well fitted curve in the direction sought with a large enough effect in the repeat runs; an effect the other way counts as inactive or inconclusive;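 also: HepG2 cells with an ARE-driven luciferase reporter; % of control where 0% means no effect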). The settings on record: ARE-luc HepG2, Nrf2 luciferase reporter, 16 h; series mostly up to 92.4 µM. The method in brief:
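Nrf2-dependent transcription is measured in ARE-luc HepG2 cells: compound is applied for 16 hr at 37 C after a 6 hr attachment period, and luciferase activity is quantified by luminescence using ONE-Glo.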

Experiment [20] has as its target Nuclear receptor subfamily 1 group I member 2 (Rattus norvegicus) (UniProt Q9R1A7). The experiment can be described thus: qHTS assay for small molecule activators of the rat pregnane X receptor (rPXR) signaling pathway (AID 651751; call rule not given here; also: 0% is about no effect). The settings on record: rPXR reporter cells, luciferase (One-Glo), 24 h.

“And” between values parts separate entries of the source, which are not always exact repeats. Equal values may be shown once. Inconclusive results are not listed. The source made the active and inactive calls. Unless noted, calls follow the shape of the dose curve; as a rule, active = well fitted curve in the direction sought with a large enough effect; inconclusive = small, poorly fitted or top-dose-only effect, or another doubt; inactive = no such curve, though single readings can be large; an effect the other way counts as inactive or inconclusive.

Nuclear receptor subfamily 1 group I member 2 (Rattus norvegicus), sequence (Q9R1A7 whole entry, looked up): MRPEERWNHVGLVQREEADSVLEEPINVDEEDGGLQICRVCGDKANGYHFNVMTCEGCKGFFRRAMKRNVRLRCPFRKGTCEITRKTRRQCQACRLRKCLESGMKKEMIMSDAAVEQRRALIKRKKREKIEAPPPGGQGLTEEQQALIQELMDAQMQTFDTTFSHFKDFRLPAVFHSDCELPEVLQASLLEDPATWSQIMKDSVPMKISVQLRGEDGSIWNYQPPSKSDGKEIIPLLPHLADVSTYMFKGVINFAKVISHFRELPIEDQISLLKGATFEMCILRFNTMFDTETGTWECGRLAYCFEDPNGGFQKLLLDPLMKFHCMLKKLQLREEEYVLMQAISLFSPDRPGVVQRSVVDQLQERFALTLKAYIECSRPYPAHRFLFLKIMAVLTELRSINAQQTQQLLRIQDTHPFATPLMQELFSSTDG
Thyroid hormone receptor beta (Homo sapiens), sequence (P10828 whole entry, looked up): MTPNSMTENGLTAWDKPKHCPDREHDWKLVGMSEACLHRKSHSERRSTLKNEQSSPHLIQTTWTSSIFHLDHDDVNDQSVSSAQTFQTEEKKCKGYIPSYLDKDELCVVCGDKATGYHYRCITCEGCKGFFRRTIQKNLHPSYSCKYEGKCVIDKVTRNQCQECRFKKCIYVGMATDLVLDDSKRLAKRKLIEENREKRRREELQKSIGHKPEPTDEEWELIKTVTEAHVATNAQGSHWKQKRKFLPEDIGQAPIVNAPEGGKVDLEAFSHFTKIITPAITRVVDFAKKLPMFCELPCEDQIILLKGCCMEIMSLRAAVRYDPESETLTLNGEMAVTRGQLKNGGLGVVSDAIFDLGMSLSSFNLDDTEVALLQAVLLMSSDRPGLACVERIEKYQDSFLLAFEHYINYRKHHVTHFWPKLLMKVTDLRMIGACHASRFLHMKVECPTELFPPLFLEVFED
Retinoic acid receptor RXR-alpha (Homo sapiens), sequence (P19793 whole entry, looked up): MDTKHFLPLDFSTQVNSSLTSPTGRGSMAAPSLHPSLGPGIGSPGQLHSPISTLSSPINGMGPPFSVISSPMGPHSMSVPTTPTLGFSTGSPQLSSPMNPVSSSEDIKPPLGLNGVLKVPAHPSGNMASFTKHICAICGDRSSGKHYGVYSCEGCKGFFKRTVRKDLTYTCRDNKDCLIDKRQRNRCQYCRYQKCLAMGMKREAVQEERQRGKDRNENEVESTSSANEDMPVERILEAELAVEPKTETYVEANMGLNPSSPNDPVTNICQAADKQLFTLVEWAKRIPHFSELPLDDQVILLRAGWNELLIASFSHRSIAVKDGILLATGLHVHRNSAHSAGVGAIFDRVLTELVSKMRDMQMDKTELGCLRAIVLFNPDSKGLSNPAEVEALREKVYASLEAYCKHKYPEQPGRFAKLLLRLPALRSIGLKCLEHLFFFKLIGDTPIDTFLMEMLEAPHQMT

In the case of `C=CC1CO1` (configuration not stated), in experiment [1], the Potency is > 92 µM (inactive). The activity change, negative = cytotoxicity in [2] was 2.77% (inactive). Besides, the Potency result in [3], in experiment [4], in [5], in experiment [6], in experiment [7] and in experiment [8] was “inactive” each time. Further, the Potency entry in [9], in [10], in experiment [11], in [12], in experiment [13] and in experiment [15] was “inactive” in each case. The Potency result in experiment [16], in experiment [17], in [18] and in [19] was “inactive” throughout. Further, the figures for the max response in [14] and in experiment [20] were -16.9% and 4.12% (inactive), respectively.

Take `O=C(OCc1ccccc1)c1ccccc1O`: in experiment [1], the Potency was > 92 µM (inactive). Further, in [2], the activity change, negative = cytotoxicity is -11.2% (inactive). Besides, the Potency result in [3], in [4], in [5], in experiment [7], in experiment [8] and in experiment [9] was “inactive” in each case. The Potency result in [10], in [11], in experiment [12], in experiment [13], in [15] and in [16] was “inactive” in each case. The Potency entry in [17], in experiment [18] and in experiment [19] was “inactive” in each case. The max response was -8.01% and -0.712% in experiment [14]; -3.94% (inactive) and -2.55% (inactive) in experiment [20].

As for `c1ccc(CSCc2ccccc2)cc1`, the Potency in experiment [1] is > 92 µM (inactive). Also, in experiment [2], the activity change, negative = cytotoxicity was -17.4% (inactive). For the same compound, the Potency result in experiment [3], in experiment [4], in experiment [5], in experiment [6], in [7] and in experiment [8] was “inactive” each time. Also, the Potency result in experiment [9], in [10], in [11], in [12], in experiment [13] and in experiment [15] was “inactive” in each case. The Potency entry in [16], in [17], in experiment [18] and in experiment [19] was “inactive” in each case. Moreover, the max response in experiment [14] is -16.6%; in experiment [20] it was -1.32% (inactive).

For the compound `NC(=O)c1ccc([N+](=O)[O-])cc1`, in experiment [1], the Potency is > 92 µM (inactive). The activity change, negative = cytotoxicity in experiment [2] is 4.68% (inactive). Moreover, the Potency result in experiment [3], in experiment [4], in experiment [5], in experiment [6], in [7] and in experiment [8] was “inactive” throughout. Further, the Potency result in [9], in experiment [10], in [11], in [12], in experiment [13] and in experiment [15] was “inactive” in each case. Besides, the Potency result in experiment [16], in experiment [17], in [18] and in experiment [19] was “inactive” each time. In addition, the max response in [14] is -9.87%; in [20] it was -2.18% (inactive).

Take `Cc1ccc(C(=O)O)cc1[N+](=O)[O-]`: in experiment [1], the Potency was > 92 µM (inactive). Besides, the activity change, negative = cytotoxicity in experiment [2] is 4.91% (inactive). Moreover, the Potency entry in experiment [3], in experiment [4], in [5], in experiment [6], in [7] and in [8] was “inactive” throughout. Besides, the Potency result in [9], in experiment [10], in experiment [11], in experiment [12], in experiment [13] and in experiment [15] was “inactive” throughout. Moreover, the Potency entry in [17], in [18] and in experiment [19] was “inactive” in each case. Also, the max response was 0.231% in [14] and 1.55% (inactive) in experiment [20].

In the case of `CCNC(=S)NCC`, the Potency in experiment [1] was > 92 µM (inactive). For the same compound, in experiment [2], the activity change, negative = cytotoxicity was -22% (inactive). In addition, the Potency entry in experiment [3], in experiment [4], in experiment [5], in [6], in [7] and in [8] was “inactive” in each case. The Potency entry in experiment [9], in experiment [10], in experiment [11], in [12], in experiment [13] and in experiment [15] was “inactive” each time. The Potency result in experiment [17], in [18] and in experiment [19] was “inactive” in each case. Further, the values for the max response in experiment [14] and in experiment [20] were -2.72% and -0.653% (inactive), respectively.
